Sa helicase inh = S. aureus DNA helicase inhibition | purified S. aureus helicase, fluorescence unwinding assay | inhibition, % (concentration not given with the values) | 120,000 compounds, 0.05% hits | AID 485395; in the data active = inhibition above about 25%, passing the limit was not always enough;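 also: 0% = mean of negative control wells and 100% = mean of positive control wells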
Sa growth 42C = inhibitors of Staphylococcus aureus growth at 42 °C; S. aureus RN4220 growth, OD600, 20 h; active compounds read low; relative growth, % (no concentration beside the values); 170,000 compounds, 0.53% hits; AID 720641;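 active = relative growth at most 50% at the other temperature and 20+ points below 30 °C, or under 10% at both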
Starred values were filed as active, the others as inactive; . = not tested or not shown; ! = not confirmed by another sample. This excerpt belongs to a sample that is enriched for hits.

SMILES | Sa helicase inh | Sa growth 42C
O=C1CC(c2cnc[nH]2)C2(CCCCC2)O1 (configuration not stated) | . | 107
CCCC1COC(Cn2cncn2)(c2ccc(Cl)cc2Cl)O1 (configuration not stated) | 0 | 5.4*
Oc1cc(Cl)ccc1Oc1ccc(Cl)cc1Cl | . | -0.7*
CN(C)[C@@H]1C(=O)C(C(N)=O)=C(O)[C@@]2(O)C(=O)C3=C(O)c4c(O)ccc(Cl)c4[C@@](C)(O)[C@H]3C[C@@H]12 | . | -0.1*
O=P1(c2ccccc2)C=CCC1 (configuration not stated) | 2 | 119
COc1ccc(C2N3CCCN23)cc1 (configuration not stated) | 17 | 105
CCN(CC)C(=O)c1ccc(NC(=O)CSC(C)(C)C)cc1 | -22 | 103
COC(=O)CC1=C(C(=O)OC)C2(C(=O)Nc3ccc(Br)cc32)C(C(=O)OC)=C(N)O1 (configuration not stated) | 30 | 72
Cc1nc2ccccc2c(=O)n1-c1ccc(OC(F)F)cc1 | -13 | 95
CCOC(=O)c1noc2ncnc(N(Cc3ccco3)C3CCN(C)CC3)c12 | 9 | 113
Cc1oc2ccccc2c1-c1ccc2ccccc2n1 | -16 | 34*
O=C1C=Cc2ccc3c4c(ccc1c24)C=CC3=O | 48* | 72
N#CCCn1cc(C(=O)Cn2cc(C(F)(F)F)ccc2=O)c2ccccc21 | 5 | 77
NC(N)=NCc1cccnc1 | 0 | 88
CCc1[o+]c(-c2ccccc2)cc2c1CCCC2 | -7 | 114
Oc1cccc2cccnc12 | . | 0.2*
CN(C)C(=O)Oc1cccc2cccnc12 | 0 | 102
O=C(c1ccc(Cl)c(Cl)c1)C12CN3CN(CN(C3)C1)C2 | 26 | 95
COc1ccc(C2(O)CC3CCC(C2)N3)cc1 (configuration not stated) | -16 | 111
CCSc1sc(CC)cc1CCl | 1 | 90
COCCNC(=O)Cn1cc(C=C2C(=O)N(C)C(=O)N(C)C2=O)c2ccccc21 | -90 | 94
COc1ccc(C(CN(C)C)C2(O)CCCCC2)cc1 (configuration not stated) | . | 0.0*!
Clc1ccc(CO/N=C(\Cn2ccnc2)c2ccc(Cl)cc2Cl)c(Cl)c1 | . | -0.4*
CC(C)(C)n1ncc(Cl)c(Cl)c1=O | 0 | 94
COc1ccc2nc(NC(=O)CN3CC4CC(C3)c3cccc(=O)n3C4)sc2c1 (configuration not stated) | -16 | 102
O=c1c2ccccc2[se]n1-c1ccccc1 | . | 0.3*
Cc1nc(-c2ccccn2)nc(NCCc2ccccc2)c1Cl | . | 150
CC(C)c1ccccc1N=C1SCCN1C | 6 | 98
CCOP(=S)(c1ccccc1)C1(C#N)CCCC1 (configuration not stated) | -14 | 111
CCOC(=O)c1c(-c2ccccc2)n(Cc2ccccc2)c2ccc(O)c(CN(C)C)c12 | 5 | -0.9*
